Experimental data from PubChem BioAssay AID463173 (ICCB-Longwood Screening Facility, Harvard Medical School, 2010).
The campaign covered roughly 52,000 compounds. About 4,300 (8.3%) were called active. Cut-off read from the data, not from the text of the source: active = survival mostly below about 52% (no sharp cut-off); inactive = mostly above about 56%. The entries come from a sample that favours actives as a whole.

test system: DeltatarO mutant; assay: S. aureus survival, RN4220 and DeltatarO strains – OD600, teichoic acid synthesis inhibitors, primary screen (AID 463173); settings: S. aureus RN4220 wild type/DeltatarO growth, OD600, 18 h, active compounds read low, screened at 18.75 µg/mL (by protocol)

| Compound | survival |
| --- | --- |
| COc1ccc(NC(=O)Cn2c(=O)n(C(C)C)c(=O)c3oc4ccccc4c32)cc1Cl | 42% (active) |
| COC(=O)c1scc(-c2ccc(C)cc2)c1S(=O)(=O)Nc1cccc(Cl)c1C | 101% (inactive) |
| O=C(COc1ccc(Cl)cc1Cl)Nc1cccc2cccnc12 | 79% (inactive) |
| O=C(NCCSc1c[nH]c2ccccc12)c1ccc(Cl)cc1 | 47% (active) |
| Cc1ccc(-c2cn3c(n2)sc2cc(C(=O)NCCC4=CCCCC4)ccc23)cc1 | 56% (inactive) |
| Cc1cc(F)ccc1S(=O)(=O)Nc1ccc(O)c(Sc2ncn[nH]2)c1 | 111% (inactive) |
| CCOc1cccc2sc(NC(=O)c3ccc(S(=O)(=O)N4CCCc5ccccc54)cc3)nc12 | 74% (inactive) |
| CCC(C)(C)N1CC(=O)N(Cc2ccccc2)C(c2ccc(OC)cc2)C1=O (configuration not stated) | 78% (inactive) |
| CCCCOc1nnc(-c2ccc(OCC)cc2)c2ccccc12 | -12% (active) |
| CCOC(=O)c1sc(=S)n(C)c1C | 88% (inactive) |
| CCN(c1ccc(OC)cc1)S(=O)(=O)c1ccc2[nH]c(=O)ccc2c1 | 79% (inactive) |
| NC(=O)CC(c1ccccc1)c1ccc2c(c1)OCO2 (configuration not stated) | 97% (inactive) |
| COC(=O)c1ccccc1NC(=O)c1cc(=O)c2ccc(C)c(C)c2o1 | 72% (inactive) |
| Brc1ccc(-c2cc(-c3ccccc3)no2)cc1 | 74% (inactive) |
| COc1cccc2cc(-c3cn4c(n3)sc3cc(F)ccc34)c(=O)oc12 | 60% (inactive) |
| Cc1ccc(CN(C(=O)COc2cccc([N+](=O)[O-])c2)c2ccccn2)o1 | 62% (inactive) |
| CC1=C(C(=O)Nc2ccccc2C)C(c2ccncc2)n2nc(SCc3ccccc3Cl)nc2N1 (configuration not stated) | 62% (inactive) |
| COc1ccccc1OCCn1c(NC(=O)c2ccc(Cl)cc2)nc2ccccc21 | 45% (active) |
| O=C(CN1C(=O)COc2ccc(S(=O)(=O)Nc3ccccc3)cc21)Nc1cccc(Cl)c1 | 96% (inactive) |

| Compound | survival |
| --- | --- |
| Brc1cccc(-c2cnn3c(-c4ccccc4)cc(-c4ccccc4)nc23)c1 | 74% (inactive) |
| Cc1ccc(NC(=O)c2c(C)oc3ncnc(N4CCCCC4)c23)c(C)c1 | 108% (inactive) |
| CCOc1ccc(NC(=O)CSc2nc3ccccc3nc2N2CCOCC2)cc1 | 87% (inactive) |
| CCN(CC)CCCNC(=O)Cn1nc(N2CCN(c3ccccc3OC)CC2)ccc1=O | 75% (inactive) |
| CCOc1ccc(CNC(=O)CSc2c3c(nc4cc(Cl)ccc24)CCCC3)cc1 | 51% (inactive) |
| CCOc1ccc(N2CC(c3nc4ccccc4n3CCOc3ccc(CC)cc3)CC2=O)cc1 (configuration not stated) | 55% (active) |
| Cc1ccn2c(Nc3ccccc3C)c(-c3ccccn3)nc2c1 | 11% (active) |
| OCC#CCSc1nc2ccccc2s1 | 71% (inactive) |
| COC(=O)c1c(NC(=O)c2cc3nc(-c4ccc(Br)cc4)cc(C(F)(F)F)n3n2)sc2c1CCCC2 | 70% (inactive) |
| COCCN(CCOC)C(=O)c1cc2c(=O)n3ccccc3nc2n1C | 51% (inactive) |
| CC(=O)N1CCCc2cc(S(=O)(=O)N3CCC(C(=O)NCCC(C)C)CC3)ccc21 | 91% (inactive) |
| CCOC(=O)c1c(C)sc(-c2c(-c3cc(C)ccc3C)[nH]c3c2c(=O)n(C)c(=O)n3C)c1O | 105% (inactive) |
| COc1ccc(-c2noc(CNC(=O)c3cc(OC)c(OC)c(OC)c3)n2)cc1 | 55% (inactive) |
| Cc1cc(C)nc(-n2nc(C)c3c2N(C)C(=O)CC3c2ccc(Cl)cc2)n1 (configuration not stated) | 73% (inactive) |
| COc1ccc(CC(=O)Nc2sc3c(c2C(=O)Nc2ccccc2)CCCCC3)cc1 | 68% (inactive) |
| COc1ccc(OC)c2sc(N3CCN(C(=O)CCS(=O)(=O)c4ccc(F)cc4)CC3)nc12 | 94% (inactive) |
| Cc1ccc(NC(=O)CCSCCc2ccccn2)cc1 | 93% (inactive) |
| Cn1c(=O)c2c(-c3ccccc3)n3c(c2n(C)c1=O)C(c1cc(Cl)ccc1O)Nc1ccccc1-3 (configuration not stated) | 1% (active) |
